Assay results as given in PubChem BioAssay (NCATS).
Results filed as inconclusive are left out. Unless noted, the call rests on the fitted dose curve; in most records, active means well fitted curve in either direction with a large enough effect (not every such curve was filed as active); inconclusive means small, poorly fitted or top-dose-only effect, or another doubt; inactive means flat fitted curve, though single readings scatter.

What was measured:
[1] = AP1 Signaling Pathway (AID 357); conditions: ME-180 AP-1-bla reporter, EGF-induced, beta-lactamase ratio, 5 h; at 17.2 µM (top of the series) unless noted; further: on the % scale 0 is the no-effect control and ±100 the full control effect
Procedure, shortened: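 AP-1-bla ME-180 cells with beta-lactamase reporter under AP-1 response element, stimulated with EC50 EGF; compounds titrated, 5 hours at 37 degrees Celsius. CCF4 read at 460/530 nm ratio; positive and negative modulators judged by AC50.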

[2] = NFAT Signaling Pathway (AID 444); conditions: Jurkat NFAT-bla M1, carbachol, beta-lactamase ratio, 5 h; at 17.2 µM (top of the series) unless noted;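 further: carbachol stimulus at about its EC50 of 1 µM final; on the % scale 0 is the no-effect control and ±100 the full control effect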
Procedure, shortened: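 Read-out: CCF4 FRET ratio (460 nm/530 nm) after 1 h RT dye loading, used for %activity and AC50 from titration series. Cells: Jurkat NFAT-β-lactamase/M1 line, treated with compound plus 1 uM carbachol for 5 h, 37 °C.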

[3] = Stat Signaling Pathway (AID 446); conditions: ME-180 (cervical carcinoma) SIE beta-lactamase reporter, IL-6 stimulated, 5 h; at 17.2 µM (top of the series) unless noted;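 further: ME-180 cervical cancer cells given 40 pM IL-6 alongside compound; SIE-controlled beta-lactamase reporter measured as 460/530 nm FRET emission ratio; on the % scale 0 is the no-effect control and ±100 the full control effect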
Procedure, shortened: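 Emission at 460 and 530 nm (excitation 405 nm) reports SIE-controlled beta-lactamase in ME-180 cells. Cells received compound with 40 pM IL-6 for 5 hrs at 37 C; data scaled between 300 pM IL-6 and 125 nM JAK-inhibitor controls.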

[4] = biological target: Glucocorticoid receptor (Homo sapiens) (UniProt P04150); experiment: GR-GFP Redistribution (AID 450;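 active means compounds whose dose series gives a full or clear partial fitted curve of increased nuclear translocation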; further: potency means the concentration at half of the fitted maximal effect)
Chain of Glucocorticoid receptor (Homo sapiens) (P04150 whole entry, looked up): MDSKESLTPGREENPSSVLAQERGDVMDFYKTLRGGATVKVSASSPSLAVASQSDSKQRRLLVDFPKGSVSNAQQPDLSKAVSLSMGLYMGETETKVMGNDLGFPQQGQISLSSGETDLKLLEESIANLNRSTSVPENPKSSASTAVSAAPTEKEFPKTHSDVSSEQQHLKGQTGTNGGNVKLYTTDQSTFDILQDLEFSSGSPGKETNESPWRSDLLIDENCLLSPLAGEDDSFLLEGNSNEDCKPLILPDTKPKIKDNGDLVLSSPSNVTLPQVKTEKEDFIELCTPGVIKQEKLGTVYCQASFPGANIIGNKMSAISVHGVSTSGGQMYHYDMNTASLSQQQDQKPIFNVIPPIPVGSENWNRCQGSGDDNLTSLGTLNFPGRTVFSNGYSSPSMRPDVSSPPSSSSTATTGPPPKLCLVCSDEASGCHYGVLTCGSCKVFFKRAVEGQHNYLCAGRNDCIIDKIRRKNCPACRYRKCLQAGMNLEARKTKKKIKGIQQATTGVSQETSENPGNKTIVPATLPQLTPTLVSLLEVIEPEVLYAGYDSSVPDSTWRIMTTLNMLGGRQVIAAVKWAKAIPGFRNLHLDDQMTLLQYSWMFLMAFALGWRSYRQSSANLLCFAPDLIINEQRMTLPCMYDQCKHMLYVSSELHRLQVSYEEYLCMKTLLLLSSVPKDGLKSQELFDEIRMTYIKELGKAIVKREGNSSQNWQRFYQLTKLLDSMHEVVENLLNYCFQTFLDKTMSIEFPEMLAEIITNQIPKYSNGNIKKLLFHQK

C=C(C)C1Cc2c(C)nn(-c3nc(C)cc(C)n3)c2C1 (stereo unspecified)
inactive: activity change, negative = inhibition [1] -4.28% | activity change, negative = inhibition [2] 10.4% | activity, negative = inhibition [3] 0.182% | Potency [4] > 20.6 µM

COC(=O)CSc1ncnc2c1sc1nc(-c3ccco3)c3c(c12)CC(C)(C)OC3
inactive: activity change, negative = inhibition [1] -2.46% | activity change, negative = inhibition [2] -26.7% | activity, negative = inhibition [3] -10.8% | Potency [4] > 20.6 µM

O=C(NCC(F)(F)F)Nc1nnc(C(F)(F)F)s1
inactive: activity change, negative = inhibition [1] -9.88% | activity change, negative = inhibition [2] -2.8% | activity, negative = inhibition [3] -4.37% | Potency [4] > 20.6 µM

CCOC(=O)c1cc(C)n(-c2ccc(OC)c(OC)c2)c1C
inactive: activity change, negative = inhibition [1] -17.8% | activity change, negative = inhibition [2] -1.46% | activity, negative = inhibition [3] -14.1% | Potency [4] > 20.6 µM

CC(=O)NCCCCCCNC(C)=O
inactive: activity change, negative = inhibition [1] 10.3% | activity change, negative = inhibition [2] -0.404% | activity, negative = inhibition [3] 2.41% | Potency [4] > 20.6 µM

O=C(C/C(=N/O)c1ccccc1O)C(F)F
inactive: activity change, negative = inhibition [1] 15.8% | activity change, negative = inhibition [2] 0.0588% | activity, negative = inhibition [3] 3.52% | Potency [4] > 20.6 µM

CCCc1cc(=O)oc2c(C)c(O)c(CN3CCCCC3)cc12
inactive: activity change, negative = inhibition [1] 6.18% | activity change, negative = inhibition [2] 19.5% | activity, negative = inhibition [3] 10.7% | Potency [4] > 20.6 µM

CC1CN(c2oc(-c3cccs3)nc2C#N)CC(C)O1 (stereo unspecified)
inactive: activity change, negative = inhibition [1] 3.54% | activity change, negative = inhibition [2] 5.83% | activity, negative = inhibition [3] 14.9% | Potency [4] > 20.6 µM

COc1ccc(Nc2nc(Nc3ccc(OC)cc3)nc(-n3[nH]c(=O)c(C)c3C)n2)cc1
inactive: activity change, negative = inhibition [1] 22.4% | activity change, negative = inhibition [2] -1.75% | activity, negative = inhibition [3] 8.62% | Potency [4] > 20.6 µM

O=C1C2ON(c3ccccc3)C(c3ccncc3)C2C(=O)N1c1ccc(Br)cc1 (stereo unspecified)
inactive: activity change, negative = inhibition [1] -1.42% | activity change, negative = inhibition [2] 10.7% | activity, negative = inhibition [3] -10.2% | Potency [4] > 20.6 µM

CC1(C)Cc2c(C#N)c(N3CCN(C(=O)c4ccccc4)CC3)nc(-c3ccco3)c2CS1
inactive: activity change, negative = inhibition [1] -7.63% | activity change, negative = inhibition [2] -24.6% | activity, negative = inhibition [3] 9.81% | Potency [4] > 20.6 µM

C[N+]1(CCNC(=O)/C=N/O)CCCCC1
inactive: activity change, negative = inhibition [1] 7.1% | activity change, negative = inhibition [2] -12.9% | activity, negative = inhibition [3] 5.42% | Potency [4] > 20.6 µM

CC(C)(C)NCC(=O)c1c[nH]c2ccccc12
inactive: activity change, negative = inhibition [1] 9.26% | activity change, negative = inhibition [2] -0.153% | activity, negative = inhibition [3] 14.8% | Potency [4] > 20.6 µM

COc1ccc(-c2ncncc2-c2csc(C)n2)c(O)c1
inactive: activity change, negative = inhibition [1] 2.87% | activity change, negative = inhibition [2] -5.52% | activity, negative = inhibition [3] 0.893% | Potency [4] > 20.6 µM

COc1ccc(/C(O)=C2/C(=O)C(=O)N(CCCN(C)C)C2c2ccccc2)cc1OC (stereo unspecified)
inactive: activity change, negative = inhibition [1] -9.48% | activity change, negative = inhibition [2] -0.461% | activity, negative = inhibition [3] 8.71% | Potency [4] > 20.6 µM

COc1cccc(Cn2c(NCC(C)C)nc3c2c(=O)n(C)c(=O)n3C)c1
inactive: activity change, negative = inhibition [1] 15.5% | activity change, negative = inhibition [2] -1.36% | activity, negative = inhibition [3] -6% | Potency [4] > 20.6 µM

CCOc1ccc(C2=Nn3c(nnc3-c3cccnc3)SC2)cc1
inactive: activity change, negative = inhibition [1] 3.18% | activity change, negative = inhibition [2] -2.85% | activity, negative = inhibition [3] -4.46% | Potency [4] > 20.6 µM

CC(C)(C)C1=Nn2c(nnc2-c2ccco2)SC1
inactive: activity change, negative = inhibition [1] 2.22% | activity change, negative = inhibition [2] 11.1% | activity, negative = inhibition [3] 8.01% | Potency [4] > 20.6 µM

Cc1cc(C)n(Cc2cc(C)c(Cn3nc(C)cc3C)cc2C)n1
inactive: activity change, negative = inhibition [1] 14.4% | activity change, negative = inhibition [2] -3.13% | activity, negative = inhibition [3] -5.55% | Potency [4] > 20.6 µM
